Each structure is given as a SMILES string. “And” between values parts separate entries of the source, which are not always exact repeats. Equal entries are not always repeated. Results filed as inconclusive are left out. The source made the active and inactive calls.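 Rule for the calls, unless noted: active = compounds whose cell count with miR-34 switched on is under 0.7 times the count with it off; inactive = the rest.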

Assay [1] in a line: P. berghei load reduction in hepatocytes – cell-based, HepG2, luciferase luminescence, HepG2 viability, primary screen (AID 624349; in the data active = parasite load remaining mostly below about 12%, no sharp cut-off; inactive = mostly above about 10%;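 note: 100% = mean of DMSO negative control wells on the same plate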). To be noted: P. berghei liver stage in HepG2, luciferase luminescence, concentration not given here; parasite load remaining: stronger effect = lower value; viability: measured here: HepG2 viability without parasites.
Assay [2] can be described thus: Wnt pathway potentiators raising nuclear beta-catenin – imaging, WNT3A-conditioned medium, mouse C2C12, NPC library, primary screen (AID 1117326; in the data active = nuclear beta-catenin stimulation mostly above about 4.2%, no sharp cut-off; inactive = mostly below about 10%). To be noted: stronger effect = higher value.
Assay [3] is described as follows: stimulators of insulin release from INS-1E, primary screen, cell-based, 5 mM glucose, NPC library (AID 1117329;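 active = compound raises insulin release from rat beta cells at 5 mM glucose, no numeric limit stated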). To be noted: rat INS-1E insulin secretion, at 10 µM, stronger effect = higher value.
Assay [4] in a line: growth inhibition of GSK3B-pretreated HCT116 cells – cell-based, CellTiter-Glo, 0.2 to 20 µM (AID 1117336;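 active = compounds lowering colon cancer cell viability after pretreatment blocking the GSK3B kinase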). To be noted: HCT116 viability after GSK3B inhibitor, at 20 µM, stronger effect = higher value. Background: Cellular ATP, detected with luciferase, serves as a proxy for viable cell number.
Assay [5] is described as follows: inhibition of endothelial tube formation, primary screen, imaging, VEGF stimulated, CD31 staining, tube area, NPC library (AID 1117340;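 active = compound that reduces growth-factor-driven endothelial tube area in a mixed cell culture, no cutoff stated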). To be noted: VEGF-stimulated ADSC/ECFC co-culture, at 10 µM, stronger effect = higher value.
Assay [6] can be described thus: GLP1 release stimulators, primary, NCI-H716, NPC library (AID 1117341;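 active = compound raises GLP1 secretion from the human gut endocrine cells, with no numeric limit stated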). To be noted: NCI-H716 cells, at 10 µM, stronger effect = higher value.
The nature of assay [7]: HCT116 colon cancer cell growth inhibition, primary screen, CellTiter-Glo luminescence, NPC library (AID 1117342;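 active = compounds that lower survival of HCT116 colon cancer cells in the luminescence readout, no numeric limit stated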). The settings on record: at 20 µM (top of the series).
Assay [8] is described as follows: reduced SW480 viability measured with CellTiter-Glo, NPC library, primary (AID 1117343;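 active = compounds that lower viability of the colon cancer cells in the luminescence readout, with no numeric limit stated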). To be noted: CellTiter-Glo luminescence; at 20 µM (top of the series) unless noted.
Assay [9] can be described thus: NPC library primary testing for decreased DLD-1 cell viability via CellTiter-Glo (AID 1117346;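 active = compounds that lower survival of DLD-1 colon cancer cells in the luminescence readout, no cutoff given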). The settings on record: DLD-1 viability, CellTiter-Glo luminescence; at 20 µM (top of the series).
Assay [10] deals with Aerobactin synthetase IucA (Klebsiella pneumoniae). Put plainly: inhibition of K. pneumoniae IucA enzyme – biochemical, Tocris library, absorbance (AID 1345561; call rule not given here;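 note: 100% = enzyme without compound and 0% = no enzyme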). To be noted: purified IucA enzyme assay, absorbance (OD) read-out; stronger effect = lower value;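 tested at 8 µM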.
Assay [11] is described as follows: viability loss in pontine glioma line – cell-based, SU-DIPG-XVII, MIPE5.0, CellTiter-Glo, qHTS, dose response (AID 1347060; cut-off not given, nearly all actives have AC50 up to about 26 µM;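 note: cells exposed to compound for 48 hours before viability readout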). The settings on record: CellTiter-Glo ATP luminescence.
The nature of assay [12]: growth inhibition of DIPG cells – cell-based, MIPE5.0 library, qHTS (AID 1347068; cut-off not given, nearly all actives have IC50 up to about 30 µM;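 for IC50: cells exposed to compound for 48 hours before viability readout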). The settings on record: SU-DIPG-XXV viability. Background: In qHTS, concentration-response curves come from the screen itself.
Assay [13] is described as follows: viability loss with induced miR-34 in A549 – imaging, A549 dox-inducible miR-34, nuclei and caspase counts, primary screen (AID 1347080). To be noted: A549 miR-34 inducible, Hoechst nuclei count, 48 h.
Assay [14] can be described thus: MELAS cybrid and Rieske KO viability enhancers – cell-based, MELAS cybrids, Rieske KO mouse fibroblasts, CellTiter-Glo, primary screen (AID 1508586;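 active = mean z-score across replicates of 1.96 or higher in either the MELAS or the Rieske mutant cell line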;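 note: z relative to plate mean and SD of compound and empty wells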). The settings on record: low glucose.
Assay [15] deals with NAD(+) hydrolase SARM1 (Homo sapiens) (UniProt Q6SZW1). The assay is described as follows: blocking NAD cleavage by SARM1 SAM-TIR – cell lysate, NAD-Glo luminescence (AID 1508614;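 active = compound whose remaining NAD level is above about 45 nM, limit read from the data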;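 note: higher remaining NAD means stronger inhibition of SARM1 NADase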). The settings on record: SAM-TIR HEK293T lysate NADase, at 1 µM, stronger effect = higher value.
The nature of assay [16]: galactose survival enhancers in mitochondrial complex I cybrids – cell-based, galactose medium, ATP luminescence, primary screen (AID 1645843;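 active = z-score of at least 1.8 in each of two replicates, scored against plate mean and spread of sample wells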;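 note: positive z means more ATP and so rescue of galactose-driven cybrid death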). The settings on record: complex I mutant cybrid cells, 72 h, stronger effect = higher value.
Assay [17] in a line: growth inhibition of DIPG cells – cell-based, MIPE4.0 library, CellTiter-Glo luminescence, qHTS (AID 1347066; cut-off not given, nearly all actives have AC50 up to about 30 µM;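 note: cells exposed to compound for 48 hours before readout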). The settings on record: SU-DIPG-VI viability, CellTiter-Glo ATP luminescence.
Where [18] appears, read: stronger effect = lower value, cell number ratio, induced over uninduced.
Setting [19] is: measured here: relative caspase fold change +Dox/-Dox.
The mark [20] stands for this setting: measured here: total cells with miR-34 induction, stronger effect = lower value.
Setting [21] is: measured here: total cells without miR-34 induction.

NAD(+) hydrolase SARM1 (Homo sapiens), sequence (Q6SZW1 whole entry, looked up): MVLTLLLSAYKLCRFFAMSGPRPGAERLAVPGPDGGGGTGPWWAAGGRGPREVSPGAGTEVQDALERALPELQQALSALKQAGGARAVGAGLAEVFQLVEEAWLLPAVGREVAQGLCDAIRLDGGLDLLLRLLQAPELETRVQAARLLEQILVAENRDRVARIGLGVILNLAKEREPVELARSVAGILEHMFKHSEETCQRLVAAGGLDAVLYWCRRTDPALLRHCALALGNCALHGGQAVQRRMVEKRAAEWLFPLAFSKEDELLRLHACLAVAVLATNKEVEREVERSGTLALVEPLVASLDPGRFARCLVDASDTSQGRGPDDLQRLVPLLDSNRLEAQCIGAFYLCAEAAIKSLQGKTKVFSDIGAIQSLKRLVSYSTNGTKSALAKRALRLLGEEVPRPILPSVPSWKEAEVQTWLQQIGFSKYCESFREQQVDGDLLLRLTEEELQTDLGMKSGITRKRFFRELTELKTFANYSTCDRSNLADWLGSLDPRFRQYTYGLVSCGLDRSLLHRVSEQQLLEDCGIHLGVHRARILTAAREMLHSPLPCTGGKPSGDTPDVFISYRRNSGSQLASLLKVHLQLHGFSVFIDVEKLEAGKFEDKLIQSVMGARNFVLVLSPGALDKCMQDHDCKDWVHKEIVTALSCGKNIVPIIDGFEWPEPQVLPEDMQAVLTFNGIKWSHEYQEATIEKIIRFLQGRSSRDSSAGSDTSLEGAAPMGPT

As for `CC[C@]1(O)C[C@H]2CN(CCc3c([nH]c4ccccc34)[C@@](C(=O)OC)(c3cc4c(cc3OC)N(C=O)[C@H]3[C@@](O)(C(=O)OC)[C@H](OC(C)=O)[C@]5(CC)C=CCN6CC[C@]43[C@@H]65)C2)C1`, the parasite load remaining in assay [1] was 14.9% (inactive). Also, the viability in [1] came out at 84%. The nuclear beta-catenin stimulation was 44% (active) in assay [2] (at 10 µM) and 76% in assay [2] (stimulation, at 2 µM). In [3], the insulin secretion stimulation was -1.1% (inactive). Besides, the viability decrease in assay [4] is 98.6% (active). In addition, the tube area decrease in assay [5] was 109% (active). In assay [6], the GLP1 secretion stimulation was 4.5% (inactive). Further, in [7], the inhibition of viability was 67% (active). The viability decrease (inhibition) in assay [8] was 56% (active); in assay [9], 59.1% (active). In assay [10], the remaining activity was 121% (inactive). Also, the AC50 in assay [11] is 0.0295 µM (active). Besides, the IC50 in assay [12] is 0.235 µM (active). Also, the fold change in [13] (setting [18]) was 0.912 (inactive) and 1.12 (inactive); in [13] (setting [19]), 1.85 and 0.866. Further, the cell count in assay [13] (setting [20]) was 1380 and 1910; in assay [13] (setting [21]) it was 1510 and 1710. Moreover, the z-score in assay [14] (MELAS cybrid survival, CellTiter-Glo 48 h, stronger effect = higher value) is -2.16 (inactive); in [14] (Rieske KO mouse fibroblast survival, CellTiter-Glo 72 h), 1.73; in [16], -0.515 (inactive) and -1.81 (inactive). In addition, the remaining NAD in assay [15] was 10 nM (inactive).

For the compound `Cc1cc(C)c(/C=C2\C(=O)Nc3ccccc32)[nH]1`, the parasite load remaining in [1] was 27.2% (inactive). For the same compound, the viability in assay [1] was determined as 69.7%. Besides, the nuclear beta-catenin stimulation in [2] (at 10 µM) was 9.9% (inactive); in assay [2] (stimulation, at 2 µM) it was 0.7%. For the same compound, the insulin secretion stimulation in assay [3] is -0.8% (inactive). Moreover, in assay [4], the viability decrease is 20.1% (inactive). The tube area decrease in assay [5] was 99.7% (active). Also, in assay [6], the GLP1 secretion stimulation was 12.8% (inactive). Besides, in [7], the inhibition of viability is -18.7% (inactive). The viability decrease (inhibition) is 48.7% (inactive) in [8] and 37.2% (inactive) in assay [9]. The remaining activity in assay [10] is 104% (inactive). Moreover, the fold change is 1.05 (inactive) and 0.921 (inactive) and 0.87 (inactive) in assay [13] (setting [18]); 0.773 and 1.14 and 1.43 in assay [13] (setting [19]). Further, the cell count was 4600 and 5070 and 6640 in assay [13] (setting [20]); 4380 and 5510 and 7630 in assay [13] (setting [21]). Besides, in assay [16], the z-score is 0.06 (inactive) and 0.095 (inactive).

With `CC1(CN2CCC(n3c(=O)[nH]c4ccccc43)CC2)OCc2ccccc2-n2cccc21` (centres undefined), the nuclear beta-catenin stimulation in assay [2] (at 10 µM) is 2.3% (inactive); in assay [2] (stimulation, at 2 µM), 2%. Besides, in assay [3], the insulin secretion stimulation was -3.4% (inactive). For the same compound, in assay [4], the viability decrease was 78.6% (active). Further, the tube area decrease in assay [5] is 7.2% (inactive). Also, the GLP1 secretion stimulation in assay [6] was 3.3% (inactive). Moreover, the inhibition of viability in [7] is 113% (active). The viability decrease (inhibition) in assay [8] was 146% (active); in assay [9] it was 101% (active). Besides, the remaining activity in assay [10] was 97.5% (inactive). In addition, the call in assay [17] and in assay [12] was inactive. Also, the results for the fold change in assay [13] (setting [18]) and in assay [13] (setting [19]) were 0.899 (inactive) and 1.14, respectively. The cell count came to 6010 in assay [13] (setting [20]) and 6680 in assay [13] (setting [21]). Further, in assay [16], the z-score was -0.665 (inactive).

Regarding `COc1ccc2c(c1OC)C(=O)O[C@@H]2[C@H]1c2c(cc3c(c2OC)OCO3)CCN1C`, the parasite load remaining in assay [1] was 89.7% (inactive) and 72.1% (inactive). The viability in [1] was 104% and 75.4%. Further, the nuclear beta-catenin stimulation in assay [2] (at 10 µM) is 3.5% (inactive); in assay [2] (stimulation, at 2 µM), 0.1%. Besides, in assay [3], the insulin secretion stimulation was 2% (inactive). Besides, the viability decrease in assay [4] was 55.6% (active). In assay [5], the tube area decrease was 4.1% (inactive). For the same compound, the GLP1 secretion stimulation in assay [6] was -1.8% (inactive). Besides, in assay [7], the inhibition of viability is 46.2% (inactive). Further, the figures for the viability decrease (inhibition) in assay [8] and in [9] were 90.4% (active) and 2.7% (inactive), respectively. Also, the remaining activity in [10] was 111% (inactive). The fold change was 0.961 (inactive) and 0.857 (inactive) and 1.04 (inactive) in assay [13] (setting [18]); 0.539 and 1.29 and 0.971 in assay [13] (setting [19]). The cell count in [13] (setting [20]) is 6010 and 7290 and 6960; in assay [13] (setting [21]), 6250 and 8520 and 6720. Moreover, the remaining NAD in [15] was 10 nM (inactive). Moreover, in assay [16], the z-score is 0.555 (inactive) and 0.075 (inactive).

For `CCn1ccnc1CC1COc2ccccc2O1` (centres undefined), the nuclear beta-catenin stimulation in [2] (at 10 µM) was 1.8% (inactive); in [2] (stimulation, at 2 µM) it was 0.3%. The insulin secretion stimulation in [3] is -3.2% (inactive). Also, in assay [4], the viability decrease is -16.7% (inactive). The tube area decrease in [5] was -3.6% (inactive). Also, the GLP1 secretion stimulation in assay [6] is 0% (inactive). Besides, in assay [7], the inhibition of viability is 1.63% (inactive). Further, the viability decrease (inhibition) in assay [8] is 7.7% (inactive); in assay [9] it was -5.9% (inactive). The remaining activity in assay [10] was 82.4% (inactive). The fold change was 1.08 (inactive) and 0.969 (inactive) in assay [13] (setting [18]); 1.15 and 0.987 in assay [13] (setting [19]). Further, the cell count is 10600 and 8940 in assay [13] (setting [20]); 9870 and 9220 in assay [13] (setting [21]). The z-score in assay [16] was 0.675 (inactive) and 1.33 (inactive).

As usually defined, the viability is a read-out of living cells in per cent, often relative to untreated cells. One may read the remaining activity as the signal under treatment as a percentage of the control signal. The term AC50 denotes the midpoint of the concentration-response curve, whichever way the signal moves. By IC50 is commonly meant the concentration at which inhibition is half-maximal.

For the origin of these results see PubChem BioAssay.
